37 compounds from publication PMC5540273 (PLoS ONE, 2017) can be followed below.
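Further: KINOMEscan kinase panel screen.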

For this experiment, the system named is PAK3. The settings on record: concentration: 1 μM, replicates: in singlicate; n = 1.
As to `FC(F)(F)c1ccc(/C=C/c2cncnc2Nc2ccc3[nH]c(Cc4ccccc4)nc3c2)cc1` [GW709199], the “%Inh” value is reported as 0%.

On to `COc1ccc(Nc2nccc(NCCNC(=O)c3cc4ccccc4s3)n2)cc1` [GSK1379896], for which the “%Inh” value was 2%.

As to `Cl.Cl.NCC(NCc1ccc(-c2ccnc3[nH]ccc23)s1)c1ccccc1` (stereo not shown) [GSK1321565], the “%Inh” value is reported as 69%.

Consider `O=C(Nc1cccc(-c2nn3ncccc3c2-c2ccnc(Nc3ccccc3)n2)c1)c1c(F)cccc1F` [GSK198271], for which the “%Inh” value amounted to 31%.

As to `Cn1cc(-c2ccc3c(c2)CCN3C(=O)Cc2cccc(F)c2)c2c(N)ncnc21` [GSK2603358], the “%Inh” value is 31%.

As for `Nc1ncc(-c2cccnc2)c2scc(-c3ccc4c(c3)CCN4C(=O)Cc3ccccc3)c12` [GSK683281], the “%Inh” value came out at 62%.

As for `COC(=O)Nc1nc2cc(Oc3ccc(NC(=O)Nc4cc(C(F)(F)F)ccc4F)cn3)ccc2[nH]1.Cl.Cl` [GW681170], the “%Inh” value is 9%.

Take `CCn1c(-c2nonc2N)nc2c(C#CC(C)(C)O)nc(OC[C@H](N)c3ccccc3)cc21` [GSK943949]: the “%Inh” value is 27%.

As to `COc1ccc(Nc2nccc(N3CCC(NC(=O)Nc4cccc(OC)c4)C3)n2)cc1` (stereo not shown) [GSK1379742], the “%Inh” value came to 0%.

Consider `O=C(Nc1cccc(Oc2ccc3nc(NC(=O)C4CC4)cn3n2)c1)c1ccccc1C(F)(F)F`, for which the “%Inh” value was 4%.

Regarding `Fc1ccc(-c2ncn(C3CCNCC3)c2-c2ccnc(Oc3ccc(-c4ccccc4)cc3)n2)cc1` [SB-245391], the “%Inh” value stood at 22%.

Regarding `CC(=O)Nc1nc2cnc(Nc3cc(NC(=O)c4cccc(C5(C#N)CC5)c4Cl)ccc3C)nc2s1`, the “%Inh” value amounted to 0%.

For `Clc1ccc(-c2nn3ncccc3c2-c2ccnc(Nc3ccc4c(c3)OCCO4)n2)cc1` [GW829116], the “%Inh” value is 0%.

For the compound `O=C(Nc1ccccc1F)NC1CCN(c2ccnc(Nc3ccc(F)cc3)n2)CC1` [GSK1379800], the “%Inh” value amounted to 0%.

Consider `c1ccc(-c2cnc3nccnn23)cc1` [AH20685], for which the “%Inh” value stood at 2%.

As for `COc1cc2c(cc1OCCN1CCNCC1)ncc1c3ccc(C#N)cc3[nH]c21`, the “%Inh” value is given as 0%.

With `COc1cccc(C2=C(Nc3ccc(Cl)c(C(=O)O)c3)C(=O)NC2=O)c1` [SB-390769], the “%Inh” value came out at 0%.

Take `O=C(O)C(F)(F)F.O=C(O)C(F)(F)F.O=c1[nH]ccc2nc(N[C@@H]3CCCNC3)nc(Nc3ccc(S(=O)(=O)N4CCOCC4)cc3)c12` [GSK2177277]: the “%Inh” value is 100%.

For the compound `COc1cccc(NC(=O)NC2CCN(c3ccnc(Nc4cc(OC)c(OC)c(OC)c4)n3)C2)c1` (stereo not shown) [GSK1379763], the “%Inh” value is 0%.

As for `O=c1[nH]cc(-c2ccc(N3CCOCC3)cc2)c2sc(-c3cn[nH]c3)cc12` [GSK2276055], the “%Inh” value worked out at 0%.

As to `Nc1ncc(-c2ccc3nccc(-c4ccncc4)c3c2)cc1S(=O)(=O)N1CCOCC1` [GSK1627798], the “%Inh” value is 5%.

Turning to `Cl.c1ccc(-c2ccc3c(Nc4ccc5[nH]ncc5c4)ccnc3c2)nc1` [GW440137], the “%Inh” value was 0%.

For `Cc1ccc(C)c(NC(=O)NC2CCN(c3ccnc(Nc4ccc(F)cc4)n3)C2)c1` (stereo not shown) [GSK1379720], the “%Inh” value came to 14%.

With `Cl.Cl.NCC(NC(=O)c1cc(-c2ccccc2)c(-c2ccnc3[nH]ccc23)s1)c1ccccc1` (stereo not shown) [GSK1321561], the “%Inh” value came to 30%.

Take `Cc1occc1-c1ncc(OC[C@@H](N)Cc2c[nH]c3ccccc23)cc1-c1ccc2[nH]nc(C)c2c1.O=C(O)C(F)(F)F` [GSK682037]: the “%Inh” value came out at 32%.

As to `CN(c1ccc(NC(=O)Nc2cc(C(F)(F)F)ccc2F)cc1)c1ccnc(Nc2ccc(S(N)(=O)=O)cc2)n1` [GW809893], the “%Inh” value came to 23%.

In the case of `CC(C)c1nc(-c2cccc(NS(=O)(=O)c3c(F)cccc3F)c2F)c(-c2ccnc(Nc3ccc(N4CCOCC4)nc3)n2)s1` [GSK2008607], the “%Inh” value is reported as 93.3%.

On to `Cc1cccc(Nc2nc(N[C@H]3CCNC3)ncc2C(N)=O)c1.Cl` [GSK2197149], for which the “%Inh” value is 66%.

Consider `COc1cccc(C(=O)Nc2cccc(Oc3ccc4nc(NC(=O)C5CC5)cn4n3)c2)c1`, for which the “%Inh” value worked out at 23%.

With `Cl.c1ccc(-c2ccc3c(Nc4ccc5[nH]ccc5c4)ccnc3c2)nc1` [GW440138], the “%Inh” value amounted to 0%.

As for `CC(=O)N1CCN(c2ccc(Nc3nccc(-c4sc(C(C)C)nc4-c4cccc(NS(=O)(=O)c5cccc(Cl)c5)c4)n3)cn2)CC1` [GSK1660437], the “%Inh” value was determined as 57%.

With `CCn1c(-c2nonc2N)nc2c(C#CC(C)(C)O)ncc(OCCCCN)c21.O=C(O)C(F)(F)F.O=C(O)C(F)(F)F` [GSK507274], the “%Inh” value came out at 49%.

For `O=C(Nc1cccc(-c2nn3ccccc3c2-c2ccnc(Nc3cccc(C(F)(F)F)c3)n2)c1)c1c(F)cccc1F` [GSK292658], the “%Inh” value turned out to be 21%.

In the case of `O=C(NC1CCN(c2ccnc(Nc3ccc(F)cc3)n2)C1)c1cc2ccccc2s1` (stereo not shown) [GSK1379716], the “%Inh” value is recorded as 19%.

Consider `COc1cc(Nc2nccc(-c3c(-c4cccc(NC(=O)c5c(F)cccc5F)c4)nn4ncccc34)n2)cc(OC)c1OC` [GSK327238], for which the “%Inh” value was 36%.

As to `COc1cccc(-c2ccc3c(NC(=O)C4CC4)n[nH]c3n2)c1` [SB-710903], the “%Inh” value worked out at 1%.

As to `Cn1cc(-c2ccc3c(c2)CCN3C(=O)Cc2cccc(Cl)c2)c2c(N)ncnc21` [GSK2606590], the “%Inh” value is 46%.
